According to PubChem BioAssay AID686915 (National Center for Advancing Translational Sciences (NCATS), 2013):
Results filed as inconclusive are left out. Entries that show only a call come without a potency. Activity calls are given as the source filed them. Calls follow the shape of the dose curve; as a rule, active = well fitted inhibition curve with a large enough effect; inconclusive = small, poorly fitted or top-dose-only effect; inactive = no such curve, though single readings can be large or run the other way.

Experiment: qHTS screen for inhibitors of ELG1-dependent DNA repair in human embryonic kidney (HEK293T) cells expressing luciferase-tagged ELG1: MMS Stimulated Assay for probe SAR
Conditions: HEK293T ELG1-luciferase reporter, 16 h; series mostly up to 46.1 µM
Source text: Cancer cells divide rapidly compared to normal cells in the body. During cell division, cancer cells need to duplicate their genome by DNA replication. The failure of genome duplication leads to cancer cells' death. Therefore, inhibitors of DNA replication could specifically kill cancer cells. Based on this concept, many chemotherapeutic agents were developed and have been used to treat cancer patients. However, there are a limited number of agents available in the clinical setting, and some of those that do exist have low efficacy and severe side effects. Therefore, if we can find the compounds that effectively block DNA replication either by directly damaging DNA or by inhibiting other cellular mechanisms, the options for cancer treatment will be broadened. With this in mind, we developed a quantitative high-throughput ELG1-luciferase reporter gene assay. Small molecules that specifically block ELG1 function in response to DNA damage can be identified by monitoring the suppression of luciferase activity. Since ELG1 defines a pathway for repairing DNA damage, agents blocking ELG1 function can be used to sensitize cancer cells to chemotherapeutic agents whose mechanism of action involves the induction of DNA damage. NIH Molecular Libraries Probe Production Network [MLPCN] NIH Chemical Genomics Center [NCGC] MLPCN Grant: R03 MH092164 Assay Provider: Kyungjae Myung, NHGRI, NIH
ELG1-luc HEK293T cells will be seeded in 1536-well plates at a density of 2,000 cells / well. Approximately 5 hours after plating, compounds will be added to the plate by pin tool transfer and MMS will be added by FRD dispenser (final concentration of MMS = 10 µM). 16 hours following the addition of the compounds, luciferase activity will be measured using Amplight reagent.
With `COc1cc(-c2nc(Nc3ccc(F)c(F)c3)c3ccccc3n2)c(F)cn1` the Potency was 8.33 µM (active). In the case of `CN1CCN(c2cc(-c3nc(Nc4ccc(F)c(F)c4)c4ccccc4n3)ccn2)CC1`, the Potency is reported as 23.5 µM (active). For `COc1cnccc1-c1nc(Nc2ccc(F)c(F)c2)c2ccccc2n1`, the Potency was 13.2 µM (active). For `Fc1ccc(-c2ccc(Nc3nc(-c4ccncc4)nc4ccccc34)cc2F)c(Cl)c1`, the Potency was 11.8 µM (active). In the case of `Fc1cc(Nc2nc(-c3ccncc3)nc3ccccc23)ccc1N1CCNCC1`, the Potency is reported as “inactive”. In the case of `Cc1cnccc1-c1nc(Nc2ccc(F)c(F)c2)c2ccccc2n1`, the Potency is reported as “inactive”. With `Fc1cc(Nc2nc(-c3ccncc3)nc3ccccc23)ccc1-c1ccnc(C(F)(F)F)c1` the Potency was “inactive”. With `COc1ccc(-c2ccc(Nc3nc(-c4ccncc4)nc4ccccc34)cc2F)cc1F` the Potency was “inactive”. For `O=[N+]([O-])c1ccc(-c2nc(Nc3ccc(F)c(F)c3)c3ccccc3n2)cc1`, the Potency was “inactive”. For `COc1cc(-c2nc(Nc3ccc(F)c(F)c3)c3ccccc3n2)ccn1`, the Potency was “inactive”. In the case of `Fc1cc(Nc2nc(-c3ccncc3)nc3ccccc23)ccc1-c1ccc2[nH]ncc2c1`, the Potency is reported as “inactive”. In the case of `Cc1ccc(Nc2nc(-c3ccncc3)nc3ccccc23)cc1F`, the Potency is reported as “inactive”.
